Records with an inconclusive call do not appear. The source made the active and inactive calls. Calls come from the whole dose curve; as a rule, active = well fitted activation curve with a large enough effect in the repeat runs; inconclusive = weak or mixed curves; inactive = flat fitted curve, though single readings scatter.
Assay: A CellTox Green Cytotoxicity Assay to monitor cytotoxicity in HepG2 cells - 32 hour (AID 1224883); note: nearly all actives have a fitted effect of over 50% in size
Conditions: CellTox Green fluorescence; series mostly up to 76.8 µM; cytotoxicity increase: at the top concentration
Text: National Center for Advancing Translational Sciences [NCATS]
NIH Chemical Genomics Center [NCGC]
U.S. Environmental Protection Agency [EPA]
National Institutes of Environmental Health Sciences [NIEHS]
National Toxicology Program [NTP]
Cell-based models are critical for drug discovery. Determining the natural cytotoxic effects resulting from test compounds is an essential research activity. A CellTox Green Cytotoxicity Assay to monitor cytotoxicity in real time of continues cell culture during 40 hours of the compound treatment was used to screen Tox21 10K library compounds in HepG2 cells. CellTox Green Cytotoxicity Assay is a nonlytic, homogeneous, biofluorescent method to measure cytotoxicity in cell culture after experimental manipulation. The assay system uses a proprietary asymmetric cyanine dye that is excluded from viable cells but preferentially stains the dead cell's DNA. […] Viable cells produce no appreciable increases in fluorescence. Therefore, the fluorescence signal produced by the binding interaction with dead cell DNA is proportional to cytotoxicity.
The mixture of HepG2 cell suspension and reagents were dispensed at 600cells/6 ul/well in 1536-well tissue culture treated black solid bottom plates using a Multidrop dispenser. After the assay plates were incubated at a 37 C/5% CO2 incubator for 5 hours, 23 nL of compounds dissolved in DMSO, positive and negative controls was transferred to the assay plate by a pintool work station. The plates were incubated at 37 C for 40 hours. The fluorescence intensity were measured at 0h, 8h, 16h, 24h, 32h and 40h time points using ViewLux plate reader during compound treatment.
% is set by controls: 0 for no effect and ±100 for the full control effect; potency is the fitted concentration of half-maximal effect.

SMILES	cytotoxicity increase	Potency
CCCc1ccccc1	-9.71% (inactive)	
CC1(C)[C@H]2CC[C@]1(C)[C@H](O)C2	-11% (inactive)	
CN1CCC(=C2c3ccccc3CCc3sccc32)CC1		23.9 µM (active)
CCC(=O)OC(C)(C)C1CC=C(C)CC1 (stereo not given)	-10.1% (inactive)	
O=C(C(=O)c1ccc(Br)cc1)c1ccc(Br)cc1	-9.52% [at 15.8 µM] (inactive)	
O=C(NS(=O)(=O)/C=C/c1cccs1)c1ccc(F)cc1Br	-5.55% (inactive)	
CC(=O)Nc1ccc(/C=N/NC(N)=S)cc1	2.51% [at 35.3 µM] (inactive)	
CC[C@H](C)[C@@H](C(=O)O)n1sc2ccccc2c1=O	2.99% (inactive)	
CCCCCCCCCCCCCCCC(=O)OC/C=C(C)/C=C/C=C(C)/C=C/C1=C(C)CCCC1(C)C	-5.87% (inactive)	
NC(N)=NN=C(/C=C/c1ccc([N+](=O)[O-])o1)/C=C/c1ccc([N+](=O)[O-])o1		2.39 µM (active)
O=CNc1ccccc1	0.103% (inactive)	
CC(C)(C)c1ccc(OCC2CO2)cc1 (stereo not given)	21.4% (inactive)	
O=c1[nH]cnc2ccccc12	1.3% (inactive)	
CC(C(=O)O)c1ccc(C(=O)c2ccccc2)s1 (stereo not given)	17.6% [at 35.3 µM] (inactive)	
Cl/C(=C\n1cncn1)c1ccc(Cl)cc1Cl	10.1% [at 35.3 µM] (inactive)	
C=C(C)C(=O)OCCN(C)C	-5.61% (inactive)	
CCOC(=S)SSC(=S)OCC	1.52% (inactive)	
CCCCOCCOCCOCCOCCO	-8.28% (inactive)	
c1ccc(CNCc2ccccc2)cc1	4.41% (inactive)	
OCCC1CCCCN1 (stereo not given)	-6.25% (inactive)	

SMILES	cytotoxicity increase	Potency
N#Cc1cc2ccccc2c2ccccc12	-13.1% (inactive)	
FC(F)(F)C(F)(F)C(F)(F)C(F)(F)C(F)(F)C(F)(F)CCI	1.33% [at 35.3 µM] (inactive)	
CN1CCN(C2=Nc3ccccc3Sc3ccc(Cl)cc32)CC1	20.9% [at 35.3 µM] (inactive)	
O=C(O)Cn1c(C(=O)Nc2nc(-c3ccccc3Cl)cs2)cc2ccccc21	8.76% [at 35.3 µM] (inactive)	
Cc1ncsc1CCO	-1.7% (inactive)	
CCOC(=O)CC(C)C	-1.46% (inactive)	
CNS(=O)(=O)Cc1ccc2[nH]cc(CCN(C)C)c2c1	-7.94% [at 35.3 µM] (inactive)	
C=CC(=O)OCCOC(=O)CCC(=O)O	-10.9% (inactive)	
CC(C)(C)c1ccc(S)cc1	-10% (inactive)	
CCN1CCC[C@H]1CNC(=O)c1c(OC)ccc(Br)c1OC	-5.33% [at 35.3 µM] (inactive)	
CCN(CC)CCOC(=O)C1(c2ccccc2)CCCC1	10.4% [at 35.3 µM] (inactive)	
O=C(CCN1CCN2CCCC2C1)N1c2ccccc2Sc2ccc(Cl)cc21 (stereo not given)	16.3% [at 15.8 µM] (inactive)	
CCCCCCCCN(C)C	-9.65% (inactive)	
C#CCOC(=O)[C@@H](C)Oc1ccc(Oc2ncc(Cl)cc2F)cc1	0.967% (inactive)	
O=C1[C@H](CC[C@H](O)c2ccc(F)cc2)[C@@H](c2ccc(O)cc2)N1c1ccc(F)cc1	3.23% [at 35.3 µM] (inactive)	
CCCOc1ccc2nc(NC(=O)OC)[nH]c2c1	3.64% [at 35.3 µM] (inactive)	
CN1CCC(OC(c2ccccc2)c2ccccc2)CC1	-5.86% [at 35.3 µM] (inactive)	
S=C(S)NCCNC(=S)S	-22.9% (inactive)	
C=C(C)C(=O)OCCOc1ccccc1	19.2% (inactive)	
O=c1c2ccccc2nnn1CCl	-15.6% (inactive)	

— PubChem BioAssay (Tox21)
